Results: the supplement of paper PMC12669032
Values without a mark were called inactive.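 Rule for the calls: active = AUC reduced over 20% with Padj below 0.05 in at least 2 of 3 replicates; inactive = otherwise.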

What was measured:
Test in all cases: growth AUC relative to DMSO control (median of replicates) (fraction); higher = more growth (less inhibition), active = hit call of the paper
Conditions in all cases: 20 µM; 24 h
[1] = test system: Coprococcus comes
Outline: (§1)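 Each value is the median of three biological replicates, grown on separate days, of a gut bacterial monoculture incubated anaerobically at 37 °C in mGAM with 20 µM compound (1% DMSO). Cultures started at OD600 0.05 and were read at OD600 hourly for 24 h, with the minimum OD set to 0. Area under the growth curve was normalised to the plate median of solvent-only wells, or to row and column medians on the industrial chemical plate.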

[2] = test system: Escherichia coli ED1a
Outline: as §1

[3] = test system: Escherichia coli IAI1
Outline: as §1

[4] = test system: Eubacterium rectale
Outline: as §1

[5] = test system: Fusobacterium nucleatum subsp. animalis
Outline: as §1

[6] = test system: Lactobacillus gasseri
Outline: as §1

[7] = test system: Lactobacillus paracasei
Outline: as §1

[8] = test system: Odoribacter splanchnicus
Outline: as §1

[9] = test system: Parabacteroides distasonis
Outline: as §1

[10] = test system: Parabacteroides merdae
Outline: as §1

[11] = test system: Roseburia intestinalis
Outline: as §1

[12] = test system: Streptococcus salivarius
Outline: as §1

| Compound | growth AUC [1] | growth AUC [2] | growth AUC [3] | growth AUC [4] | growth AUC [5] | growth AUC [6] | growth AUC [7] | growth AUC [8] | growth AUC [9] | growth AUC [10] | growth AUC [11] | growth AUC [12] |
| --- | --- | --- | --- | --- | --- | --- | --- | --- | --- | --- | --- | --- |
| CCCCCCCCc1c(CC)nc2ncnn2c1N | 1.01 | 0.986 | 0.978 | 0.988 | 1.04 | 0.904 | 0.931 | 0.989 | 0.946 | 0.964 | 0.948 | 0.985 |
| COc1nc(N)nc(NC(C)(C)C)n1 | 1.03 | 1 | 0.98 | 0.976 | 0.964 | 0.933 | 1.02 | 1.07 | 1 | 1.02 | 0.943 | 1.03 |
| CCc1nc2ncnn2c(N)c1CCCCCC(=O)O.Cl | 1.03 | 1.02 | 1.04 | 1.11 | 1.14 | 1.08 | 0.977 | 1.04 | 0.99 | 1.06 | 0.955 | 1.02 |
| CC(C)c1nn(C(=O)NC(C)(C)C)c(=O)n1N | 1.02 | 1.02 | 1.02 | 0.971 | 0.994 | 1.07 | 1.02 | 1 | 1 | 1.02 | 1.02 | 1.01 |
| Cc1cccc(C)c1N(CC(=O)O)C(=O)CS(=O)(=O)[O-].[Na+] | 0.996 | 0.973 | 0.946 | 0.847 | 0.941 | 0.987 | 0.928 | 1.01 | 0.965 | 0.997 | 0.979 | 0.972 |
| Cl.NCCO/C=C/[C@H](N)C(=O)O | 0.947 | 1.03 | 1.02 | 1.08 | 0.981 | 0.853 | 1.02 | 0.8 | 0.828 | 1.01 | 0.975 | 1.05 |
| CCOC(=O)Cn1c(=O)sc2cccc(Cl)c21 | 0.959 | 1.01 | 0.957 | 0.996 | 0.994 | 1.04 | 0.993 | 0.979 | 1.07 | 0.98 | 0.968 | 0.961 |
| O.O=C(Nc1ccc(Cl)c(Cl)c1)Nc1cc(Cl)ccc1Oc1ccc(Cl)cc1S(=O)(=O)[O-].[Na+] | 0.823 | 1.06 | 1.03 | 0.886 | 0.691 | 0.0949 (active) | 0.906 | 0.0102 (active) | 0.494 (active) | 0.861 | 0.792 (active) | 0.478 (active) |
| Cc1[nH]oc(=O)c1N=Nc1ccccc1Cl | 1.01 | 0.989 | 0.962 | 1.03 | 0.839 | 0.931 | 0.955 | 1.06 | 0.987 | 0.949 | 0.938 | 0.982 |
| COC(=O)c1ccccc1S(=O)(=O)NC(=O)Nc1nc(OC(F)F)cc(OC(F)F)n1 | 1 | 1.02 | 1.01 | 0.964 | 0.957 | 1.19 | 1.04 | 0.99 | 1.04 | 1 | 1.01 | 0.994 |
| c1cc2ccc3ccc4ccc5cccc6c(c1)c2c3c4c56 | 1.01 | 1.04 | 1.01 | 0.999 | 0.946 | 0.994 | 1.02 | 1.01 | 1.04 | 1.02 | 1.02 | 1.02 |
| O=C(Nc1ccc(F)cc1-c1ccc(Cl)c(Cl)c1)c1cn[nH]c1C(F)F | 0.916 | 0.974 | 0.945 | 0.82 | 0.983 | 0.814 | 0.953 | 0.553 (active) | 0.373 (active) | 0.779 (active) | 0.892 | 0.945 |
| CCCCOC(=O)[C@@H](C)Oc1ccc(Oc2ccc(C(F)(F)F)cn2)cc1 | 0.961 | 0.989 | 0.997 | 0.918 | 0.789 | 0.915 | 0.993 | 0.977 | 0.844 | 0.96 | 0.973 | 0.969 |
| CN(C(=O)NC(C)(C)c1ccccc1)c1ccccc1 | 1.01 | 1.01 | 0.974 | 0.981 | 0.909 | 1.01 | 0.951 | 1.1 | 0.952 | 1 | 1.02 | 0.933 |
| C=CCOC(Cn1ccnc1)c1ccc(Cl)cc1Cl (stereo not given) | 0.0723 (active) | 0.986 | 0.967 | 0.0607 (active) | 0.938 | 0.851 | 0.969 | 0.882 | 0.847 | 0.919 | 0.767 (active) | 0.915 |
| N#Cc1c(N)nc(NC2CC2)nc1N | 1.01 | 0.991 | 0.992 | 0.935 | 0.994 | 0.939 | 0.972 | 1.01 | 1.02 | 1 | 0.999 | 1 |
| CCCOc1nc2ccc(I)cc2c(=O)n1CCC | 1.04 | 0.991 | 0.974 | 0.996 | 0.973 | 0.833 | 0.976 | 1.05 | 0.647 (active) | 0.923 | 0.942 | 0.994 |
| CCOCN(C(=O)C(=O)O)c1c(C)cccc1CC | 1.01 | 1 | 0.996 | 0.989 | 1.03 | 0.989 | 1.05 | 0.991 | 1.02 | 1.01 | 0.996 | 1.04 |
| O.O=C(Nc1ccc([N+](=O)[O-])cc1Cl)c1cc(Cl)ccc1O | 0.884 | 1 | 0.973 | 0.952 | 0.741 | 0.15 (active) | 0.3 (active) | 0.039 (active) | 0.0373 (active) | 0.0254 (active) | 0.869 | 0.085 (active) |
| CC(C)OC(=O)N[C@H](C(=O)N[C@H](C)c1nc2ccc(F)cc2s1)C(C)C | 1.06 | 0.989 | 1 | 1.13 | 1.16 | 0.859 | 1.03 | 1.02 | 0.847 | 1 | 0.975 | 0.959 |
| COCCOc1ccccc1S(=O)(=O)NC(=O)Nc1nc(OC)nc(OC)n1 | 0.987 | 0.959 | 0.97 | 0.983 | 0.983 | 0.88 | 1.02 | 1.08 | 0.978 | 0.94 | 0.907 | 0.98 |
| CCOCCOC(=O)C(C)Oc1ccc(Oc2ncc(C(F)(F)F)cc2Cl)cc1 (stereo not given) | 0.989 | 0.996 | 0.986 | 1.05 | 1.05 | 0.952 | 1.02 | 1.07 | 0.859 | 0.991 | 0.953 | 0.959 |
| CCCOC(=O)c1ccc(O)cc1 | 1 | 0.986 | 0.971 | 0.951 | 0.985 | 1.06 | 1.01 | 0.945 | 1.01 | 0.988 | 1 | 0.979 |
| CC(C)N(C)S(=O)(=O)NC(=O)c1cc(-n2c(=O)cc(C(F)(F)F)[nH]c2=O)c(F)cc1Cl | 0.971 | 0.995 | 1 | 0.959 | 1.08 | 1.03 | 0.893 | 1.03 | 0.961 | 1.02 | 0.987 | 1.01 |
| Clc1ccc(Sc2cc(Cl)c(Cl)cc2Cl)cc1 | 0.964 | 0.972 | 0.984 | 0.943 | 1.04 | 0.86 | 1.05 | 1.1 | 1.01 | 0.976 | 0.937 | 0.933 |
